From PubChem
Sampled rows, rich in hits. Any-hit rate of the full collection: about 4.2%.
Sfp inh: qHTS Assay for Inhibitors of Bacillus subtilis Sfp phosphopantetheinyl transferase (PPTase); 4'-phosphopantetheinyl transferase ffp (Bacillus subtilis), Q9F4F7; Potency, µM, for the others: largest response in the series, negative = inhibition, most hits filed as inhibitors; actives 3.5% (n = 310,000); Biochemical Sfp PPTase activity, qHTS;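 further: the enzyme is Sfp with the accession as filed and its product quenches rhodamine fluorescence; 0% = enzyme reaction without inhibitor and -100% = no enzyme wells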
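Fluorescence-quenching assay with 15 nM Sfp, 5 uM rhodamine-CoA and 12.5 uM BHQ-2-labelled ybbR peptide in pH 7.6 Hepes/MgCl2 buffer. Enzyme was pre-incubated with compound for 15 min at room temperature. Rate was taken from the 30-min fluorescence change (525/598 nm).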
12-LOX inh: Primary qHTS assay for inhibitors of human arachidonate 12S-lipoxygenase (ALOX12): Round 2; AID 1671190, 2021; Potency, µM (series often up to 108 µM), inactives show top-dose activity change, negative = inhibition, hits mostly inhibitors; Polyunsaturated fatty acid lipoxygenase ALOX12 (Homo sapiens), P18054; actives 1.1% (n = 580,000); purified 12hLO, xylenol orange hydroperoxide absorbance
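Purified human 12hLO (150 nM final) in 25 mM Hepes, 0.01% Triton X-100, pH 7.0 was preincubated 15 min at room temperature with compound. Then 40 uM arachidonic acid was added, 30 min. Hydroperoxide was read by Fe-XO absorbance ratio 573/405 nm.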
VDR inhibitor: Inhibitors of the vitamin D receptor (VDR): qHTS. actives 0.93% (n = 400,000). Potency, µM, for the others: max response, negative = inhibition, hits mostly inhibitors. VDR-SRC2-3 peptide fluorescence polarization, 2 h
Target sequence (P11473 whole entry, looked up): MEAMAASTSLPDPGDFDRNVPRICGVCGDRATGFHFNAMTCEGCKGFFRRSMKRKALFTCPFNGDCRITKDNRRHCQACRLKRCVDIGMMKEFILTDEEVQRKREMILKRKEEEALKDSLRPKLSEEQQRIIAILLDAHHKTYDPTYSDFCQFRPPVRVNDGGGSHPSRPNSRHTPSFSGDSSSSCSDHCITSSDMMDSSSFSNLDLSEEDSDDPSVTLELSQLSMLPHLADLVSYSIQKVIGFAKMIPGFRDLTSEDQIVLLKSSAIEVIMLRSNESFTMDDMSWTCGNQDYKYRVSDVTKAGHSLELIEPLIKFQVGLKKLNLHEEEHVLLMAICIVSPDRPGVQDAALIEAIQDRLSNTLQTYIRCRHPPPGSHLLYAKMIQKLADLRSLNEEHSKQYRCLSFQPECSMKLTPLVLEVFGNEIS
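Reagent solutions, kept cold and dark, are dispensed first; compounds are then pinned in at 23 nl, plates briefly spun, and incubated 2 h at ambient temperature. Inhibition of VDR–SRC2-3 peptide binding is read by fluorescence polarization.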
PLK1 PBD inh: qHTS for Inhibitors of PLK1-PDB (polo-like kinase 1 - polo-box domain): Primary Screen; Serine/threonine-protein kinase PLK1 (Homo sapiens), P53350; Plk1 PBD binding of FITC phosphopeptide, fluorescence polarization; Potency, µM, for the others: max response, negative = inhibition, hits mostly inhibitors; actives 2.8% (n = 360,000); further: series mostly up to about 57 µM; nearly all actives have a fitted effect of over 65% in size
The depositor's hits bear a star; ? = inconclusive; nt = no result given; ! = repeats disagree; [ ] = dose if it differs, or a comment. The call rests on the fitted dose curve; in most records, active means well fitted curve in the direction sought with a large enough effect; inconclusive means small, poorly fitted or top-dose-only effect, or another doubt; inactive means no such curve, though single readings can be large; an effect the other way counts as inactive or inconclusive. Unless noted, on the % scale 0 is the no-effect control and ±100 the full control effect; potency means the concentration at half of the fitted maximal effect.

SMILES	Sfp inh	12-LOX inh	VDR inhibitor	PLK1 PBD inh
CCN(CC)c1ccc(C(=S)NCc2ccccc2)cc1	10µM*	1%	-6%	?
Cc1ccccc1[C@H]1C[C@@H](O)[C@@H](O)[C@@H]1NS(C)(=O)=O	nt	-11%[176 µM]	nt	nt
COc1ccccc1N1CCN(CC(=O)c2c(C)[nH]c3ccccc23)CC1	4%	-13%	4%	-5%
CCC1(c2ccccc2)NC(=S)N(c2cccc(C)c2C)N1 (stereo not given)	?	25µM*	4%	-10%
O=c1c(O)cccc2cc(O)c(O)c(O)c12	6.3µM*!	13µM*	20µM*!	8.4µM*
O=C(CSc1nc2ccccc2s1)Nc1cccc(C(F)(F)F)c1	nt	-24%	nt	nt
CCOC(=O)c1sc(=S)n(CC)c1N	3%	?	6%	-20%
CN(C)c1ccc(/C=C/c2c([N+](=O)[O-])c(=O)n(C)c(=O)n2C)cc1	8%	0%	-4%	-6%
CCN(CC)S(=O)(=O)c1ccc(NC(=S)NC(=O)CC(C)C)cc1	-9%	?	-15%	0%
CC(=O)C(=Cc1ccc(C(=O)O)cc1)C(C)=O	-2%	-30%	?	-9%
CN(CCC#N)c1ccc(/C=N/NC(N)=S)cc1	nt	18µM*	nt	nt
CCOc1cc(/C=C/C(=O)c2cccc(Cl)c2)cc(Cl)c1O	nt	5.6µM*	nt	nt
C[C@@H](CC(=O)O)[C@@H](N)C(=O)O	-21%	20µM*!	4%	nt
CC[C@@H]1CC=C[C@H]2[C@H]1C(=O)N(Cc1ccccc1)[C@H]2c1ccoc1	-5%	nt	?	?
COc1ccc(-n2cc(-c3ccccc3)[nH]c2=S)cc1	-26%	?	-2%	-11%
CC1=C(C(=O)NCc2ccccc2C)C2(CCCCC2)OC1=O	nt	0%	10%	nt
CCCN1CCN(CC(O)COC(c2ccc(OC)cc2)c2ccc(OC)cc2)CC1 (stereo not given)	45µM*	?	-12%	-2%
Cc1cc(C)c2c(=O)n(CC(=O)Nc3cccc(Cl)c3C)sc2n1	2.5µM*	0.71µM*	18µM*	2.7µM*
CC(=O)c1c(C)[nH]c(C(=O)N2CC(C)CC(C)C2)c1C (stereo not given)	9%	1%	-15%	2%
O=C(/C=C/c1ccco1)Nc1cccc2cccnc12	-15%	?	-26%	-8%
COc1ccc(-c2cc(C(=O)Nc3cc(C)nn3-c3ccccc3)no2)cc1OC	21%	0%	-18%	38µM*
NS(=O)(=O)c1ccc(NC(=S)N2CCN(c3cccc(Cl)c3)CC2)cc1	13µM*	-11%	-26%	17µM*
Cc1c(C(=O)O)oc2ccc(S(=O)(=O)NCc3ccc4c(c3)OCO4)cc12	13%	-13%	-26%	-5%
CCN(CC)S(=O)(=O)c1ccc2oc(C(=O)NC(C)C)c(C)c2c1	-12%	0%	-10%	27µM*
COc1ccc(C=NNc2nc3c([nH]2)c(=O)n(C)c(=O)n3C)cc1	nt	-5%	-1%	-5%
SMILES	Sfp inh	12-LOX inh	VDR inhibitor	PLK1 PBD inh
COC(=O)c1[nH]c2cc(OC)c(OC)cc2c1NC(=O)Oc1ccccc1	45µM*	0%	10%	-20%
O=C(NCC(c1ccco1)N1CCCCC1)c1ccc(OCc2ccccc2)cc1 (stereo not given)	14%	-4%	-1%	-14%
N#CCCN1CCN(C(=S)c2ccc(-c3cccc(Cl)c3)o2)CC1	45µM*	-4%	6%	-27%
CCCc1ccc(OCc2ccc(C(=O)Nc3cccc(C)n3)o2)c(OC)c1	19%	-17%	-5%	6%
O=S(=O)(c1ccc2nc(NC3CCCCC3)ccc2c1)N1CCCC1	nt	11µM*	nt	nt
COC(=O)c1cn(NC(=O)Cc2cccc(C(F)(F)F)c2)c(=O)c2ccccc12	16%	0%	-5%	4%
COc1ccc(OC)c(N)c1	-25%	-5%	?	-21%
Cc1ccccc1OCC(=O)N/N=C/C=C/c1ccccc1	19%	-3%	?	30µM*
COc1cccc(NC(=O)CN2CCN(S(=O)(=O)c3ccc(C(C)C)cc3)CC2)c1	-2%	21%	-1%	30µM*
COc1cc(C2Nc3cc(Cl)c(S(N)(=O)=O)cc3S(=O)(=O)N2)ccc1OCc1ccccc1 (stereo not given)	27%	0%[57.4 µM]	-20%	24µM*
COc1ccc(-n2nnnc2S(=O)(=O)Cc2ccc(C(=O)O)cc2)cc1	-5%	-33%	?	30µM*
Cc1nn(CC(=O)N2CCOCC2)c(=O)c2c1sc1ccccc12	12%	0%	-17%	-5%
Fc1ccc(/C=N/Nc2ccc(Cl)c(Cl)c2)cc1F	nt	5µM*	nt	nt
COc1cc(C(=O)Nc2ccc3c(c2)N(C2CCCC2)C(=O)c2ccccc2S3)cc(OC)c1OC	nt	-22%	15%	nt
Cn1ccc2c(-c3ccc(C(C)(C)C)cc3)cc3c(c21)C1CCC3C1 (stereo not given)	nt	?	nt	4%
COC(=O)Cc1[nH]n(-c2nc3ccccc3s2)c(=O)c1C(C)=Nc1ccc(Cl)cc1	79µM*	0%	4%	-2%
CC1=C(C(=O)O)N2C(=O)C(NC(=O)c3ccc(F)cc3)C2SC1 (stereo not given)	nt	?	-19%	24µM*
COc1nc(NCCO)nc(Nc2ccccc2F)n1	9%	1%	3%	27µM*
COc1cc(=O)n2c(c1C(=O)NCc1ccc3c(c1)OCO3)CCN(C(=O)c1cccc(F)c1)CC2	nt	-1%	nt	nt
C=Cc1ccc(CN2CCCN(Cc3ccc(F)cc3)S2(=O)=O)cc1	6%	0%	4%	2%
Cn1ccnc1-c1nc2cc(S(=O)(=O)N3CCCC3)ccc2n1C	nt	-9%	nt	nt
CCc1ccc(-c2nc(CN3CCCC(C(=O)NCc4ccccc4Cl)C3)c(C)o2)cc1 (stereo not given)	nt	0%	-4%	nt
O=C(O)c1nccnc1C(=O)Nc1ccccc1-c1ccccc1	8%	?	-19%	-10%
Cc1c(CC(=O)O)c(=O)oc2c(C)c3occ(-c4ccc(Br)cc4)c3cc12	-17%	?	?	30µM*
COc1cc(OC)cc(C(=O)N2CCC3(CC2)NC(=O)N(c2cccc(F)c2)N3)c1	nt	2.8µM*	nt	nt
COc1ccc(S(=O)(=O)NC(Cc2cnc[nH]2)C(=O)O)cc1 (stereo not given)	-22%	-8%	-16%	-5%
CCc1csc(Cn2cc(-c3cncnc3)nn2)n1	nt	-3%	nt	nt
CCc1ccc(C(=O)CSc2nc(N)cc(=O)[nH]2)cc1	4%	36%	-4%	-1%
CN(C)c1cc(-c2cccc(NS(C)(=O)=O)c2)ncn1	-8%	35µM*	?	nt
S=C(Nc1ccccn1)Nc1ccccc1Cl	-7%	35µM*	-25%	-21%
